PubChem BioAssay (EPA / NIEHS)
The source made the active and inactive calls. Rule for the calls: active = hit-call score of the fitted dose curve at least 0.9, where 1 is the maximum; inactive = score below 0.9.

What was measured:
[1] = read-out: Low-density lipoprotein receptor (LDLR), LDLR (gene 3949); test: BSK_CASM3C_LDLR: BioMAP Diversity Plus: CASM3C Assay for Low-density lipoprotein receptor (LDLR) Biomarker Activity (AID 2283045); conditions: primary human coronary artery smooth muscle cells; actives raise or lower the signal;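 note: LDLR protein level on the cell surface quantified by ELISA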
[2] = read-out: Monocyte Chemoattractant Protein-1 (MCP1), CCL2 (gene 6347); test: BSK_CASM3C_MCP1: BioMAP Diversity Plus: CASM3C Assay for Monocyte Chemoattractant Protein-1 (MCP1) Biomarker Activity (AID 2283046); conditions: primary human coronary artery smooth muscle cells; actives raise or lower the signal;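 note: MCP-1 level quantified by ELISA 24 h after dosing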
[3] = BSK_CASM3C_Proliferation: Cell Proliferation Assessment in the BioMAP Diversity Plus: CASM3C Assay (AID 2283047); conditions: primary human coronary artery smooth muscle cells;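 note: sulforhodamine B total protein stain as relative cell number at 560 nm; sub-confluent cells exposed 48 h before staining; fitted both ways against DMSO so gain or loss of cell number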
[4] = read-out: Monokine induced gamma interferon (MIG), CXCL9 (gene 4283); test: BSK_CASM3C_MIG: BioMAP Diversity Plus: CASM3C Assay for Monokine induced gamma interferon (MIG) Biomarker Activity (AID 2283048); conditions: primary human coronary artery smooth muscle cells; actives raise or lower the signal;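 note: MIG protein level measured by ELISA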
[5] = read-out: serum amyloid A (SAA), SAA1 (gene 6288); test: BSK_CASM3C_SAA: BioMAP Diversity Plus: CASM3C Assay for serum amyloid A (SAA) Biomarker Activity (AID 2283049); conditions: primary human coronary artery smooth muscle cells; actives raise or lower the signal;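 note: SAA protein level quantified by ELISA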
[6] = BSK_CASM3C_SRB: Viability Assessment in the BioMAP Diversity Plus: CASM3C Assay (AID 2283050); conditions: primary human coronary artery smooth muscle cells;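 note: total protein by SRB staining as cytotoxicity measure in parallel cultures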
[7] = read-out: Thrombomodulin, THBD (gene 7056); test: BSK_CASM3C_Thrombomodulin: BioMAP Diversity Plus: CASM3C Assay for Thrombomodulin Biomarker Activity (AID 2283051); conditions: primary human coronary artery smooth muscle cells; actives raise or lower the signal;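 note: thrombomodulin protein level measured by ELISA 24 h after dosing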
[8] = read-out: Tissue Factor, F3 (gene 2152); test: BSK_CASM3C_TissueFactor: BioMAP Diversity Plus: CASM3C Assay for Tissue Factor Biomarker Activity (AID 2283052); conditions: primary human coronary artery smooth muscle cells; actives raise or lower the signal;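 note: cell surface tissue factor protein level read by ELISA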
[9] = read-out: Interferon-gamma inducible Protein 10 (IP10), CXCL10 (gene 3627); test: BSK_hDFCGF_IP10: BioMAP Diversity Plus: hDFCGF Assay for Interferon-gamma inducible Protein 10 (IP10) Biomarker Activity (AID 2283053); conditions: primary human foreskin fibroblasts; actives raise or lower the signal
Outline: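 Human foreskin fibroblast primary cells (hDFCGF system) were dosed with chemical and assayed at 24 h; IP-10 measured by ELISA. Activity fitted bidirectionally relative to DMSO negative control as baseline.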

[10] = read-out: Urokinase-type plasminogen activator receptor (uPAR), PLAUR (gene 5329); test: BSK_CASM3C_uPAR: BioMAP Diversity Plus: CASM3C Assay for Urokinase-type plasminogen activator receptor (uPAR) Biomarker Activity (AID 2283054); conditions: primary human coronary artery smooth muscle cells; actives raise or lower the signal;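 note: cell-surface uPAR protein level quantified by ELISA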
[11] = read-out: Vascular cell adhesion molecule 1 (VCAM1), VCAM1 (gene 7412); test: BSK_CASM3C_VCAM1: BioMAP Diversity Plus: CASM3C Assay for Vascular cell adhesion molecule 1 (VCAM1) Biomarker Activity (AID 2283055); conditions: primary human coronary artery smooth muscle cells; actives raise or lower the signal;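 note: VCAM-1 protein level quantified by ELISA on the cells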
[12] = read-out: Collagen III, COL3A1 (gene 1281); test: BSK_hDFCGF_CollagenIII: BioMAP Diversity Plus: hDFCGF Assay for Collagen III Biomarker Activity (AID 2283056); conditions: primary human foreskin fibroblasts; actives raise or lower the signal
Outline: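 Human foreskin primary fibroblasts were exposed to test chemicals for 24 h, after which collagen III was quantified by ELISA. Activity was fitted bidirectionally against DMSO as negative control and baseline.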

[13] = read-out: Epidermal growth factor receptor (EGFR), EGFR (gene 1956); test: BSK_hDFCGF_EGFR: BioMAP Diversity Plus: hDFCGF Assay for Epidermal growth factor receptor (EGFR) Biomarker Activity (AID 2283057); conditions: primary human foreskin fibroblasts; actives raise or lower the signal
Outline: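 Primary human foreskin fibroblasts were exposed to compound for 24 h, after which cell-surface EGFR was quantified by ELISA. Activity was fitted bidirectionally against the DMSO negative control as baseline.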

[14] = read-out: Interleukin-8 (IL8), CXCL8 (gene 3576); test: BSK_hDFCGF_IL8: BioMAP Diversity Plus: hDFCGF Assay for Interleukin-8 (IL8) Biomarker Activity (AID 2283058); conditions: primary human foreskin fibroblasts; actives raise or lower the signal
Outline: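 hDFCGF human dermal fibroblasts; 24 h chemical exposure; IL-8 by ELISA; bidirectional curve fit vs DMSO baseline; gain or loss of signal scored.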

[15] = BSK_hDFCGF_Proliferation: Cell Proliferation Assessment in the BioMAP Diversity Plus: hDFCGF Assay (AID 2283059); conditions: primary human foreskin fibroblasts;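 note: curves fitted for both rise and fall of signal versus DMSO baseline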
Outline: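 This proliferation readout used SRB total-protein staining of human foreskin fibroblasts […], normalized to DMSO with bidirectional curve fitting.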

[16] = read-out: Macrophage colony-stimulating factor (MCSF), CSF1 (gene 1435); test: BSK_hDFCGF_MCSF: BioMAP Diversity Plus: hDFCGF Assay for Macrophage colony-stimulating factor (MCSF) Biomarker Activity (AID 2283060); conditions: primary human foreskin fibroblasts; actives raise or lower the signal
Outline: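 Human foreskin primary fibroblasts were treated with test chemical for 24 h, and M-CSF was then measured by ELISA. Data were fitted bidirectionally against DMSO as the negative control and activity baseline.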

[17] = BSK_hDFCGF_SRB: Viability Assessment in the BioMAP Diversity Plus: hDFCGF Assay (AID 2283061); conditions: primary human foreskin fibroblasts;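 note: cells exposed to compound for 24 h before the read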
Outline: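 Human foreskin primary fibroblasts were treated with compound and assessed 24 h after dosing. Total protein was measured by sulforhodamine B staining (0.1% SRB after 10% TCA fixation, 560 nm read) as a cytotoxicity marker, with bidirectional fitting against DMSO baseline.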

[18] = read-out: TIMP metallopeptidase inhibitor 1 (TIMP1), TIMP1 (gene 7076); test: BSK_hDFCGF_TIMP1: BioMAP Diversity Plus: hDFCGF Assay for TIMP metallopeptidase inhibitor 1 (TIMP1) Biomarker Activity (AID 2283062); conditions: primary human foreskin fibroblasts; actives raise or lower the signal
Outline: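 Primary human foreskin fibroblasts in the hDFCGF system were dosed with compound for 24 h, then TIMP-1 was measured by ELISA. Activity was fitted bidirectionally relative to DMSO control; parallel SRB staining assessed cytotoxicity.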

[19] = read-out: Monokine induced gamma interferon (MIG), CXCL9 (gene 4283); test: BSK_hDFCGF_MIG: BioMAP Diversity Plus: hDFCGF Assay for Monokine induced gamma interferon (MIG) Biomarker Activity (AID 2283063); conditions: primary human foreskin fibroblasts; actives raise or lower the signal
Outline: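 ELISA read-out of MIG from primary human dermal fibroblasts 24 h post-dosing. Gain or loss of signal fitted bidirectionally, DMSO as baseline.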

[20] = read-out: Matrix Metallopeptidase 1 (MMP1), MMP1 (gene 4312); test: BSK_hDFCGF_MMP1: BioMAP Diversity Plus: hDFCGF Assay for Matrix Metallopeptidase 1 (MMP1) Biomarker Activity (AID 2283064); conditions: primary human foreskin fibroblasts; actives raise or lower the signal
Outline: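 Primary human foreskin fibroblasts in the hDFCGF system were dosed with test chemical, and MMP1 was measured by ELISA 24 h later. Values come from bidirectional curve fitting against the DMSO baseline.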

Measured: AC50

NC(=O)O
inactive: all assays above

CCOP(=S)(OCC)Oc1nc(Cl)c(Cl)cc1Cl
active: [7] 26.9 µM | [9] 20 µM | [12] 9.2 µM | [15] 14.9 µM | [16] 11.9 µM | [20] 4.93 µM
inactive: all other assays above

Oc1c(I)cc(I)cc1I
active: [10] 0.191 µM | [12] 4.24 µM | [15] 8.03 µM | [17] 20 µM
inactive: all other assays above

Cc1ccccc1N
inactive: all assays above

COc1cc(OC)nc(NC(=O)NS(=O)(=O)c2ncccc2C(=O)N(C)C)n1
inactive: all assays above

O=S(=O)(c1ccc(Cl)cc1)c1ccc(Cl)cc1
inactive: all assays above

CC(C)(C)c1cc(O)ccc1O
active: [3] 29.6 µM | [7] 14.7 µM | [8] 11.2 µM | [9] 4.87 µM | [11] 23.7 µM | [12] 5.6 µM | [13] 5.78 µM | [14] 9.21 µM | [15] 0.472 µM | [16] 5.23 µM | [17] 4.07 µM | [18] 4.45 µM | [19] 4.42 µM | [20] 6.21 µM
inactive: [1] | [2] | [4] | [5] | [6] | [10]

CCC(=O)C(CC(C)N(C)C)(c1ccccc1)c1ccccc1 (configuration not stated)
inactive: all assays above

COP(=S)(OC)Oc1ccc(S(=O)(=O)N(C)C)cc1
active: [15] 28.2 µM
inactive: all other assays above

CCCCC(CC)CO[N+](=O)[O-] (configuration not stated)
active: [2] 20 µM | [6] 33.6 µM | [10] 3.05 µM | [11] 34.1 µM
inactive: all other assays above

COP(=S)(OC)Oc1c(Cl)cc(C)cc1Cl
active: [3] 20 µM | [8] 5.88 µM | [12] 13.2 µM
inactive: all other assays above

CC12CC1(C)C(=O)N(c1cc(Cl)cc(Cl)c1)C2=O (configuration not stated)
inactive: all assays above

C=C(C)C(=O)[O][Sn]([CH2]CCC)([CH2]CCC)[CH2]CCC
inactive: [13]
active: [1] 0.148 µM | [2] 0.292 µM | [3] 0.148 µM | [4] 1.03 µM | [5] 0.366 µM | [6] 0.148 µM | [7] 1.54 µM | [8] 1.15 µM | [9] 0.148 µM | [10] 0.391 µM | [11] 0.148 µM | [12] 0.374 µM | [14] 0.148 µM | [15] 0.15 µM | [16] 0.148 µM | [17] 0.242 µM | [18] 0.344 µM | [19] 0.148 µM | [20] 0.148 µM

CCN1CCC2(CC1)COc1cc3c(cc12)N(C(=O)c1ccc(-c2ccc(-c4nnc(C)o4)cc2C)cc1)CC3
inactive: [8] | [13]
active: [1] 34.2 µM | [2] 28.5 µM | [3] 18.7 µM | [4] 36 µM | [5] 32.5 µM | [6] 24.4 µM | [7] 33.7 µM | [9] 9.35 µM | [10] 31.1 µM | [11] 27.6 µM | [12] 9.42 µM | [14] 12.5 µM | [15] 5.13 µM | [16] 7.12 µM | [17] 6.07 µM | [18] 9.3 µM | [19] 11.2 µM | [20] 9.25 µM

COP(=S)(OC)Oc1ccc(Sc2ccc(OP(=S)(OC)OC)cc2)cc1
active: [7] 12.6 µM | [15] 20 µM
inactive: all other assays above

Nc1cccc2ccccc12
active: [1] 12.6 µM | [7] 15.2 µM | [9] 31.6 µM | [12] 27.1 µM | [15] 13.6 µM | [16] 20 µM | [17] 32 µM | [18] 27.7 µM | [20] 33.1 µM
inactive: all other assays above

CC(C)(c1ccccc1)c1ccc(O)c(C(C)(C)c2ccccc2)c1
active: [1] 28.2 µM | [3] 7.92 µM | [4] 29.4 µM | [5] 23.6 µM | [6] 26.8 µM | [7] 34.3 µM | [8] 16.4 µM | [9] 3.52 µM | [10] 29.4 µM | [11] 29.3 µM | [12] 2.94 µM | [13] 3.45 µM | [14] 5.4 µM | [15] 2.82 µM | [16] 3.63 µM | [17] 3.57 µM | [18] 4.07 µM | [19] 4.86 µM | [20] 4.05 µM

NC(=S)Nc1ccccc1
inactive: all assays above

C=CC(=O)OCCCCCC(C)C
inactive: all assays above

CCNc1nc(NC(C)(C)C)nc(SC)n1
inactive: all assays above

COC[C@H](C)N(C(=O)CCl)c1c(C)csc1C
inactive: all assays above

Nc1ccc(-c2ccc(N)c(Cl)c2)cc1Cl
active: [8] 11.6 µM | [15] 0.922 µM
inactive: all other assays above

Cn1sc(Cl)cc1=O
inactive: [1] | [2] | [4] | [5] | [6] | [7] | [8] | [10]
active: [3] 6.81 µM | [9] 28.2 µM | [11] 20 µM | [12] 33.6 µM | [13] 33.6 µM | [14] 37.9 µM | [15] 1.77 µM | [16] 25.6 µM | [17] 30.5 µM | [18] 29.8 µM | [19] 27.9 µM | [20] 32.8 µM

C[C@@H]1C[C@@H]([C@H](O)CC2CC(=O)NC(=O)C2)C(=O)[C@@H](C)C1
active: [1] 0.791 µM | [2] 9.46 µM | [3] 1.63 µM | [4] 1.78 µM | [6] 8.63 µM | [9] 2.32 µM | [10] 3.8 µM | [11] 0.926 µM | [14] 7.54 µM | [15] 4.27 µM | [16] 4.1 µM | [18] 2.49 µM | [19] 4.4 µM | [20] 3.37 µM
inactive: [5] | [7] | [8] | [13]
